In PubChem BioAssay (NCATS):
Values joined by “and” are separate entries in the source; they are usually repeats but may differ in a detail not shown here. Equal values may be shown once. Results filed as inconclusive are left out. Active and inactive are the calls of the source. Unless noted, calls come from the whole dose curve; as a rule, active = well fitted curve in the direction sought with a large enough effect; inconclusive = small, poorly fitted or top-dose-only effect, or another doubt; inactive = no such curve, though single readings can be large; an effect the other way counts as inactive or inconclusive.

Key:
[1] = AP1 Signaling Pathway (AID 357; active = well fitted curve in either direction with a large enough effect, not every such curve was filed as active;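 note: ME-180 reporter cells stimulated with EGF at its EC50 level; % is set by controls: 0 for no effect and ±100 for the full control effect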); details: ME-180 AP-1-bla reporter, EGF-induced, beta-lactamase ratio, 5 h; at 7.69 µM (top of the series) unless noted
Method in brief: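 AP-1-bla ME-180 cells, Opti-MEM + 0.5% dialyzed FBS, plated overnight 37 °C. Cpd titration + EC50 EGF, 5 h 37 °C. CCF4 2.5 h RT; ex 405, em 460/530 ratio → %activity, AC50.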

[2] = biological target: Cytochrome P450 1A2 (Homo sapiens) (UniProt P05177); assay: p450-cyp1a2 (AID 410; calls by dose curve; note: potency is the fitted concentration of half-maximal effect;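 for activity change, negative = inhibition: -100% = full effect of reference inhibitor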)
Cytochrome P450 1A2 (Homo sapiens), sequence (P05177 whole entry, looked up): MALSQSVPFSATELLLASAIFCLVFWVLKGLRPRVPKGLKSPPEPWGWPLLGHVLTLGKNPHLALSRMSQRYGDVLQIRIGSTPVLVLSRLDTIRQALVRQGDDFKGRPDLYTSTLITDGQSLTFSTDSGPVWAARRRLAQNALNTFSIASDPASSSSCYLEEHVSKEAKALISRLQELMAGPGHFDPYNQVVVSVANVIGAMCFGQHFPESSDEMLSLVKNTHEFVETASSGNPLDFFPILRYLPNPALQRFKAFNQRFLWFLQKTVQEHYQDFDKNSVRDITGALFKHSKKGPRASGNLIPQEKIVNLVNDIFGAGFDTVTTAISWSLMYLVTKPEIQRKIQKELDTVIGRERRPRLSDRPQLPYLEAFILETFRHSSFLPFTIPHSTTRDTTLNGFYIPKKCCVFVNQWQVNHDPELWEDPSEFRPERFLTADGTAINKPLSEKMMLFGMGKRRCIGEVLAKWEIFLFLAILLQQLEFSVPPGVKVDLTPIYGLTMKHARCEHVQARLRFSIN
Method in brief: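 Human CYP1A2 (20nM) demethylated Luciferin-ME at its Km (100uM) in 100mM KPO4. After 10 min compound preincubation, NADPH regeneration ran the reaction 60 min at room temperature. Luciferin was read by luminescence, normalized to 57 uM furafylline.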

[3] = NFAT Signaling Pathway (AID 444; active = well fitted curve in either direction with a large enough effect, not every such curve was filed as active;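 note: carbachol stimulus at about its EC50 of 1 µM final; % is set by controls: 0 for no effect and ±100 for the full control effect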); details: Jurkat NFAT-bla M1, carbachol, beta-lactamase ratio, 5 h; at 7.69 µM (top of the series) unless noted
Method in brief: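 Jurkat cells carrying an NFAT-driven β-lactamase reporter and co-transfected muscarinic M1 receptor were treated with compound plus carbachol (1 uM final, an EC50 level) for 5 h at 37 °C. CCF4 loading followed for 1 h at RT; 460/530 nm ratio gave %activity.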

[4] = biological target: Glucocorticoid receptor (Homo sapiens) (UniProt P04150); assay: GR-GFP Redistribution (AID 450;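 active = compounds whose dose series gives a full or clear partial fitted curve of increased nuclear translocation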; note: potency is the fitted concentration of half-maximal effect); details: U2OS GR-GFP nuclear translocation, laser cytometry, 2 h
Glucocorticoid receptor (Homo sapiens), sequence (P04150 whole entry, looked up, the tested form may be a part): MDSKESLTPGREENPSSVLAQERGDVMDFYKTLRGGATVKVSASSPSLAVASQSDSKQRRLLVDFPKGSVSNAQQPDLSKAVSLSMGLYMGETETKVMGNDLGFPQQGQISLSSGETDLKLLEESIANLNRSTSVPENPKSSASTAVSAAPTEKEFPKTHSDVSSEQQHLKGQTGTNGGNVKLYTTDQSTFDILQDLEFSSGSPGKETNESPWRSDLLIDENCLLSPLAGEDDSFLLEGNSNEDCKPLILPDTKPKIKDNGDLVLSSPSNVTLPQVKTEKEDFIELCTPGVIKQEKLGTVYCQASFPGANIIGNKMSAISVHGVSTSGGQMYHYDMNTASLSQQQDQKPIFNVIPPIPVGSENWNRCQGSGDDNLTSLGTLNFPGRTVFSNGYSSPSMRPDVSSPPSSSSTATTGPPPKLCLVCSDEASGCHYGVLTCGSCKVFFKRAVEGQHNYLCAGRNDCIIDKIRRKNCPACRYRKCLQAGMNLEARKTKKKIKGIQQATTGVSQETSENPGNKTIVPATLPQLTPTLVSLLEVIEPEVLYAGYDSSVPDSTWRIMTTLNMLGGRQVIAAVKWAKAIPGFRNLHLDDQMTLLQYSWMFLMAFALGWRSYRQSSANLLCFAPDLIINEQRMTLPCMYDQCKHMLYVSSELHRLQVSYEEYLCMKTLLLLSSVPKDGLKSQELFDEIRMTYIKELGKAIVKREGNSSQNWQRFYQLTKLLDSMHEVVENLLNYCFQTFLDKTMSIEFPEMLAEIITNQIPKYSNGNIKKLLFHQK

[5] = biological target: Glucocorticoid receptor (Homo sapiens) (UniProt P04150); assay: GR-EFC Redistribution (AID 451; calls by dose curve; note: potency is the fitted concentration of half-maximal effect); details: CHO-K1 GR-EFC translocation, beta-gal luminescence, 2 h
Method in brief: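 CHO-K1 cells stably expressing nuclear-localized β-gal enzyme acceptor and GR fused C-terminally to the enzyme donor fragment; ligand-driven nuclear translocation restores β-gal by complementation. Compounds titrated up to 46 uM final, 2 h at 37 °C; luminescence read.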

[6] = biological target: Mitogen-activated protein kinase 10 (Mus musculus) (UniProt Q61831); assay: JNK3 AlphaScreen Assay (AID 530; active = well fitted curve in either direction with a large enough effect, not every such curve was filed as active;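 note: kinase came from lysate of stimulated human HepG2 cells; signal reports phosphorylation of biotinylated GST-cJun 1-79 at Ser73 with 10 µM ATP; % is set by controls: 0 for no effect and ±100 for the full control effect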)
Method in brief: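 JNK3 came from HepG2 lysates pre-activated with IL-1beta and TNF-alpha and phosphorylated biotinylated GST-cJun (1-79) at 10 uM ATP, pH 7.6, room temperature. Compounds were titrated. AlphaScreen signal used anti-phospho-cJun (Ser73) antibody.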

[7] = biological target: 3',5'-cyclic-AMP phosphodiesterase 4B (Homo sapiens) (UniProt Q07343); assay: qHTS Assay for Inhibitors of PDE-IV (AID 607; active = well fitted activation curve with a large enough effect in the main read-out, with a control signal flat, not every such curve was filed as active; note: % of control where 0% means no effect)
3',5'-cyclic-AMP phosphodiesterase 4B (Homo sapiens), sequence (Q07343 whole entry, looked up): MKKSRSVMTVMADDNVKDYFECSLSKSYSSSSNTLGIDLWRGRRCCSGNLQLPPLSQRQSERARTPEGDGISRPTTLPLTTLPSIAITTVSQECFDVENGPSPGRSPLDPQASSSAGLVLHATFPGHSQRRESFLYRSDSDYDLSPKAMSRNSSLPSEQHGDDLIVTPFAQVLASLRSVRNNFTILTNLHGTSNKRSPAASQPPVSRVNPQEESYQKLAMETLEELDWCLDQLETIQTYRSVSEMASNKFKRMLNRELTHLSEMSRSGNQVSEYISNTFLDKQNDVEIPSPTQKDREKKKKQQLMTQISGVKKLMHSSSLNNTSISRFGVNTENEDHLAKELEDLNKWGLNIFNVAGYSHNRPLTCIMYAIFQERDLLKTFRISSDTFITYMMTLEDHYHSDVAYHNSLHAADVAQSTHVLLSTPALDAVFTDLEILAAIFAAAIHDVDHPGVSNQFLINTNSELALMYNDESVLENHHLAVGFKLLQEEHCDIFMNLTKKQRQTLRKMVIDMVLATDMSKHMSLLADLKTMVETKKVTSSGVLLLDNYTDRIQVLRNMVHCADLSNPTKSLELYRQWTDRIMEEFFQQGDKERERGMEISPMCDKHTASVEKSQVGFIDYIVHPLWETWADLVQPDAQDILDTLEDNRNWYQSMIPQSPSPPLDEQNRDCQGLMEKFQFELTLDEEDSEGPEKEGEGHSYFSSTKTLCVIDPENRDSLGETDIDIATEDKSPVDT
Method in brief: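 Live HEK293 cells with a modified cyclic nucleotide-gated (CNG) channel report intracellular cAMP via membrane-potential dye fluorescence (ex 535/em 590 nm). Endogenous PDE-IV was targeted. Compounds were tested at up to 22.9 uM final; RO 20-1724 100 uM served as control.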

[8] = biological target: Guanine nucleotide-binding protein G(i) subunit alpha-1 (Homo sapiens) (UniProt P63096); assay: qHTS Assay for Inhibitors of RGS12 GoLoco Motif Activity (Green Fluorophore) (AID 879);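 note: 0% = labeled peptide with Gαi1 and full inhibition = labeled peptide alone without protein; negative values mean loss of peptide binding seen as reduced polarization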
Guanine nucleotide-binding protein G(i) subunit alpha-1 (Homo sapiens), sequence (P63096 whole entry, looked up): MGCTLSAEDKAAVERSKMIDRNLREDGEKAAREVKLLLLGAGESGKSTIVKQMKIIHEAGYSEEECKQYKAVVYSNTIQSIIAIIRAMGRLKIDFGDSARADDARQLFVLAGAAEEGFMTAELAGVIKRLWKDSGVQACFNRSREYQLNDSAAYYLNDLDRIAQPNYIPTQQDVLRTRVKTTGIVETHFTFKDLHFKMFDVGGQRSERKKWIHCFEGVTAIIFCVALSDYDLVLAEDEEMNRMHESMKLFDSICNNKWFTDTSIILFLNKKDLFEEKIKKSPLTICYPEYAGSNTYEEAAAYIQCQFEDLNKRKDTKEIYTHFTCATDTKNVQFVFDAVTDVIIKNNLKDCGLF
Method in brief: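 Fluorescence polarization assay: 50 nM Gαi1 with 10 nM FITC-labeled RGS12 GoLoco peptide in 10 mM Tris pH 7.5, 150 mM NaCl, 0.1 mM GDP, 0.05% NP40, 10 min at room temperature with compound.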

[9] = qHTS Assay for Identification of Small Molecule Antagonists for NFkB Signaling Pathway (AID 895; active = well fitted inhibition curve with a large enough effect in the signal ratio, with a control signal flat, not every such curve was filed as active; the % refers to the signal ratio; note: % is set by controls: 0 for no effect and ±100 for the full control effect)
Method in brief: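 NFkB-bla ME-180 cervical carcinoma cells with beta-lactamase reporter under NFkB response element; compounds added, then TNF alpha at 10 pM final (EC50), 5 h at 37 C. LiveBLAzer substrate 2 h, room temperature; emission 460/530 nm at 405 nm excitation.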

[10] = qHTS Assay for Identification of Small Molecule Agonists for Thrombopoietin (TPO) Signaling Pathway (AID 917); note: % is set by controls: 0 for no effect and ±100 for the full control effect
Method in brief: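 Activators of TPO signaling were sought in murine Ba/F3 cells transfected with the human receptor, using a luciferase gene driven by the Glycoprotein IIb promoter; 24-hr compound exposure at 37 C alongside 26 pM TPO, in IL-3-free medium.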

[11] = biological target: Muscarinic acetylcholine receptor M1 (Rattus norvegicus) (UniProt P08482); assay: qHTS Assay for Antagonists of Acetylcholine Muscarinic M1 Receptor: Measurement of IP-One Response (AID 944); note: nearly all actives have a fitted effect of over 75% in size
Muscarinic acetylcholine receptor M1 (Rattus norvegicus), sequence (P08482 whole entry, looked up): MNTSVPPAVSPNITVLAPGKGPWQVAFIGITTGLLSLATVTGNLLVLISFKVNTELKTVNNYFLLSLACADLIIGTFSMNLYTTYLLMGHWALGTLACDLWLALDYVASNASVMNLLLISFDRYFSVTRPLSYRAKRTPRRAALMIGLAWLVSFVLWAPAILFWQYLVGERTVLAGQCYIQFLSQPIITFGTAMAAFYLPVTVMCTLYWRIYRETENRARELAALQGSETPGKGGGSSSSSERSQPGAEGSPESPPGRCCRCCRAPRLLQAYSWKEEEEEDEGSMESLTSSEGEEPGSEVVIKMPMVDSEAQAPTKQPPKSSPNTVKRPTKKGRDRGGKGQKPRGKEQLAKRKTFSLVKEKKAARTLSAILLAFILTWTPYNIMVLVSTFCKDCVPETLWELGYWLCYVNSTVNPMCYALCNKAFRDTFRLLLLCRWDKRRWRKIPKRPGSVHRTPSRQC
Method in brief: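 CHO cells expressing rat M1 receptor, recovered overnight, were pre-incubated 10 min with compound, then stimulated 30 min with carbachol at EC80 (200 nM) in LiCl-containing buffer, pH 7.4. IP1 accumulation was read by HTRF (620/665 nm).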

[12] = biological target: Pyruvate kinase (Leishmania mexicana) (UniProt Q27686); assay: qHTS Validation Assay for Inhibitors of Leishmania Mexicana Pyruvate Kinase (AID 945);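 note: 0% = DMSO only neutral control wells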
Pyruvate kinase (Leishmania mexicana), sequence (Q27686 2-499 E452W): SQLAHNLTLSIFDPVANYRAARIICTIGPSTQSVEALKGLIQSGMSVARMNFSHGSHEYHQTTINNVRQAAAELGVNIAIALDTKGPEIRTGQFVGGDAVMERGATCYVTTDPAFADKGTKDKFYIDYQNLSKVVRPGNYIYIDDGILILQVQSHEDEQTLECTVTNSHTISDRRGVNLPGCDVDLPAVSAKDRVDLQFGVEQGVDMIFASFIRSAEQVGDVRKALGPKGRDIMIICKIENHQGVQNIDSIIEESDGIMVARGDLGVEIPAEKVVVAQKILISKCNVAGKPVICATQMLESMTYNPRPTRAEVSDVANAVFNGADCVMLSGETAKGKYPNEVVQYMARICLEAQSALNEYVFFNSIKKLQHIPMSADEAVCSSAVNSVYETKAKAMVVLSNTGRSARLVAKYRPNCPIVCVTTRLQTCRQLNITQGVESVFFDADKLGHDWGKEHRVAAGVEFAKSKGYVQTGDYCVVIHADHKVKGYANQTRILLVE
Method in brief: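 qHTS eight-point titrations against 0.2 nM LmPYK (E451W) in imidazole buffer pH 7.2 with 0.5 mM PEP, 0.1 mM ADP; 1 h, room temperature. Readout: PKLight luminescence, normalized to neutral DMSO wells.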

[13] = biological target: Pyruvate kinase PKM (Homo sapiens) (UniProt P14618); assay: qHTS Assay for Activators of Human Muscle Pyruvate Kinase (AID 954; active = well fitted curve in the direction sought with a large enough effect, not every such curve was filed as active;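 note: 0% = uninhibited enzyme and -100% = no enzyme or full thiadiazolimine inhibition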)
Pyruvate kinase PKM (Homo sapiens), sequence (P14618 whole entry, looked up): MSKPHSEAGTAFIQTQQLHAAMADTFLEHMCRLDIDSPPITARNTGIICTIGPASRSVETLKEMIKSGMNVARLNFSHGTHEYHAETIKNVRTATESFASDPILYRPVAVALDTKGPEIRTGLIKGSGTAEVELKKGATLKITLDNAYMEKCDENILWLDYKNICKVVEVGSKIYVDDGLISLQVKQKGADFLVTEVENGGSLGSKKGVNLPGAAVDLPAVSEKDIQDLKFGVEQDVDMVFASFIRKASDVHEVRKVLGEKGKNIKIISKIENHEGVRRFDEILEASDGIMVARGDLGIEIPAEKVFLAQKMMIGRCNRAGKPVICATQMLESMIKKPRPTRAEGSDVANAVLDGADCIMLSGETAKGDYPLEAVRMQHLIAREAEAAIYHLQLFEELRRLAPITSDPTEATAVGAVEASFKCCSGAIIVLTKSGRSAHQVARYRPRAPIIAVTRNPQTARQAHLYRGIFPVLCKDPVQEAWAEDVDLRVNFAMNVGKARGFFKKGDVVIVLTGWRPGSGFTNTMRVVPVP
Method in brief: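 Enzyme was run at intermediate activity so both inhibitors and activators could be detected. ATP formed from ADP and PEP by 0.1 nM human PKM2 during a 1 h room-temperature incubation was quantified by coupled luciferase luminescence.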

[14] = biological target: alpha-glucosidase (Oryza sativa, rice) (UniProt Q653V4); assay: Counterscreen for Glucocerebrosidase Inhibitors: qHTS Assay for Rice alpha-Glucosidase at pH 5.0 (AID 997);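 note: 0% = full activity with enzyme and -100% = basal without enzyme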
Method in brief: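 Rice alpha-glucosidase (4 nM final) with 400 uM 4-methylumbelliferyl-alpha-D-glucopyranoside in citrate buffer pH 5.0, 20 min at room temperature, stopped at pH 10; fluorescence 365/440 nm, compounds 0.7 nM–77 uM, AC50 from Hill fits.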

[15] = Stat Signaling Pathway (AID 446; active = well fitted curve in either direction with a large enough effect, not every such curve was filed as active); details: ME-180 SIE beta-lactamase reporter, IL-6 stimulated, 5 h; at 7.69 µM (top of the series) unless noted
Method in brief: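 IL-6/STAT signaling read in ME-180 cells via an SIE beta-lactamase reporter. Stimulus was 40 pM IL-6 (its AC50) for 5 hrs, so both activation and inhibition register.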

[16] = biological target: Cytochrome P450 2C9 (Homo sapiens) (UniProt P11712); assay: qHTS Assay for Inhibitors and Substrates of Cytochrome P450 2C9 (AID 883); note: % is set by controls: 0 for no effect and ±100 for the full control effect; nearly all actives have a fitted effect of over 60% in size
Method in brief: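 CYP2C9 deoxyluciferin hydroxylation, 37C, 60 min with NADPH regeneration; 10nM enzyme, 100uM Luciferin-H (KM). Glo detection reagent stopped reaction; luminescence normalized to sulphaphenazole (57uM) full inhibition.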

[17] = biological target: Cytochrome P450 2D6 (Homo sapiens) (UniProt P10635); assay: qHTS Assay for Inhibitors and Substrates of Cytochrome P450 2D6 (AID 891);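 note: luciferin methyl ether substrate demethylated by CYP2D6 with NADPH regeneration; % is set by controls: 0 for no effect and ±100 for the full control effect; nearly all actives have a fitted effect of over 60% in size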
Cytochrome P450 2D6 (Homo sapiens), sequence (P10635 whole entry, looked up): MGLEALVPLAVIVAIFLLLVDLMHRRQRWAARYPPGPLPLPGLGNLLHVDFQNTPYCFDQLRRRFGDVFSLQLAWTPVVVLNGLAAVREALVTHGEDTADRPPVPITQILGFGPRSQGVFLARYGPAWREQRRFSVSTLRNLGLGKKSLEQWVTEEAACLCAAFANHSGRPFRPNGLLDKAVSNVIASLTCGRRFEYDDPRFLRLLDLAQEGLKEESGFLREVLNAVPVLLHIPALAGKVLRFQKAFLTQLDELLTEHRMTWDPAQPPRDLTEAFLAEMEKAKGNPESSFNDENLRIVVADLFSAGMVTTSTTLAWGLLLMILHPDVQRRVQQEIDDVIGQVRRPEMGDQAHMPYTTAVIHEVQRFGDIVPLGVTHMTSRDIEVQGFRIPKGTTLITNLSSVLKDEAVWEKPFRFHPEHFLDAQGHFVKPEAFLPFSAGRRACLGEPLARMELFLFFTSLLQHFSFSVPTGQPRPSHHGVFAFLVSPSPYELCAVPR
Method in brief: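 Human CYP2D6 (5 nM) with 30 uM Luciferin-ME EGE (at Km) in 100 mM KPO4, compound preincubated 10 min, then NADPH regeneration system for 60 min at room temperature. Luciferin read by luminescence; normalized to 1.43 uM quinidine.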

[18] = biological target: Cytochrome P450 2C19 (Homo sapiens) (UniProt P33261); assay: qHTS Assay for Inhibitors and Substrates of Cytochrome P450 2C19 (AID 899); note: % is set by controls: 0 for no effect and ±100 for the full control effect; nearly all actives have a fitted effect of over 60% in size
Method in brief: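 In 50mM KPO4, the reaction held 5nM enzyme and KM-level (10uM) Luciferin-H EGE; it ran 60 min at 37C after NADPH regeneration and a 10 min compound preincubation. Luminescence values were scaled to 57uM ketoconazole as complete inhibition.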

[19] = biological target: Alpha-galactosidase A (Homo sapiens) (UniProt P06280); assay: Counterscreen for Glucocerebrosidase Inhibitors: qHTS Assay for Human alpha-Galactosidase at pH 4.5 (AID 992); note: 0% is about no effect
Alpha-galactosidase A (Homo sapiens), sequence (P06280 whole entry, looked up): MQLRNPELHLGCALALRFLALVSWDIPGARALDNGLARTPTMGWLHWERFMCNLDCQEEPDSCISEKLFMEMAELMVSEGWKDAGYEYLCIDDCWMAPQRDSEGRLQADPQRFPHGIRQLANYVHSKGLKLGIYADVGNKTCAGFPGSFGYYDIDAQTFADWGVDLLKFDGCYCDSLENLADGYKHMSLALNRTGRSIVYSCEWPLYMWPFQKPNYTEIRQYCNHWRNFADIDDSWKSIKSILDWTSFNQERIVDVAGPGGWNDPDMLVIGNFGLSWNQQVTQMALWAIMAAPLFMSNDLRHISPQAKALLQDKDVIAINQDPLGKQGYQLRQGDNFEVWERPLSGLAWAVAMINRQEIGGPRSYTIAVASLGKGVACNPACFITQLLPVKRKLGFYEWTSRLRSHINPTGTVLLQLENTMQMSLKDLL
Method in brief: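 Read-out is 4-methylumbelliferone fluorescence (365 nm excitation, 440 nm emission) after a pH 10 NaOH/glycine stop. Reactions held 2 nM enzyme and 80 uM substrate at pH 4.5 for 20 min at room temperature.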

[20] = biological target: Cytochrome P450 3A4 (Homo sapiens) (UniProt P08684); assay: qHTS Assay for Activators of Cytochrome P450 3A4 (AID 885); note: nearly all actives have a fitted effect of over 65% in size
Method in brief: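 Quantitative HTS format: compounds preincubated with 20nM human CYP3A4 and Luciferin-PPXE substrate at KM, reaction started by NADPH regeneration, stopped after 60 min, luciferase luminescence read 20 min later.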

[21] = qHTS Assay for Identification of Small Molecule Agonists for Hypoxia Response Element Signaling Pathway (AID 914; active = well fitted activation curve with a large enough effect in the signal ratio, with a control signal flat, not every such curve was filed as active; the % refers to the signal ratio; note: % of control where 0% means no effect); details: ME-180 (cervical carcinoma) HRE-bla reporter, beta-lactamase ratio, CoCl2, 17 h; activation: hits give high values
Method in brief: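 Positive modulation of EC50 CoCl2-induced hypoxia response element signaling is measured in ME-180 cells with a beta-lactamase reporter. Compounds are titrated, incubation runs 17 hours, and %Activity derives from the blue/green ratio.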

C=C(C)[C@@H]1CC=C(C(=O)O)CC1
inactive: activity change, negative = inhibition [1] 3.75% [at 38 µM] | Potency [2] | activity change, negative = inhibition [3] -3.51% [at 38 µM] | Potency [4] > 46 µM | Potency [5] > 46 µM | Potency [6] | Potency [7] | outcome [8] | Potency [9] | outcome [10] | Potency [11] | outcome [12] | outcome [13] | Potency [14]

Cc1cn([C@H]2C=C[C@H](CO)O2)c(=O)[nH]c1=O
inactive: activity change, negative = inhibition [1] 11.1% [at 38 µM] | Potency [2] | activity change, negative = inhibition [3] 4.45% [at 38 µM] | activity, negative = inhibition [15] 23.6% [at 38 µM] | Potency [7] | Potency [16] | Potency [17] | Potency [18]

C[C@@H](C(=O)O)c1ccc(C[C@@H]2CCCC2=O)cc1
inactive: activity change, negative = inhibition [1] 14.5% [at 38 µM] | Potency [2] | activity change, negative = inhibition [3] 11.1% [at 38 µM] | activity, negative = inhibition [15] 8.58% [at 38 µM] | Potency [6] | Potency [7] | outcome [8] | Potency [9] | Potency [18] | outcome [10] | Potency [11] | outcome [13] | outcome [19] | Potency [14]

Cc1ccc(C(=O)O[C@@H](C(=O)O)[C@@H](OC(=O)c2ccc(C)cc2)C(=O)O)cc1 (tested in a mixture with another compound)
inactive: activity change, negative = inhibition [1] -1.5% [at 38 µM] | Potency [2] | activity change, negative = inhibition [3] 0.143% [at 38 µM] | activity, negative = inhibition [15] 0.98% [at 38 µM] | Potency [7] | outcome [8] | outcome [10] | Potency [11] | outcome [12] | outcome [19] | Potency [14]

Cc1cccc(C)c1OC[C@@H](N)C(C)C
inactive: activity change, negative = inhibition [1] 9.48% [at 38 µM] | activity change, negative = inhibition [3] 4.41% [at 38 µM] | activity, negative = inhibition [15] 4.92% [at 38 µM] | Potency [5] > 46 µM | Potency [6] | Potency [7] | outcome [8] | Potency [20] | activation [21] -2.64% | Potency [11] | outcome [12] | outcome [13] | Potency [14]
active: Potency [2] 12.6 µM

CCCC[S@@](=N)(=O)CC[C@@H](N)C(=O)O
inactive: activity change, negative = inhibition [1] 3.63% [at 38 µM] and -2.23% [at 38 µM] | Potency [2] | activity change, negative = inhibition [3] -1.5% [at 38 µM] and 5.43% [at 38 µM] | Potency [4] > 46 µM | Potency [5] > 46 µM | Potency [6] | Potency [7] | outcome [8] | Potency [17] | outcome [10] | Potency [11] | outcome [13] | outcome [19] | Potency [14]
